Test results taken from PubChem BioAssay (NCATS).
Results filed as inconclusive are left out. Calls of active or inactive are those of the source. Calls follow the shape of the dose curve; as a rule, active = well fitted curve in the direction sought with a large enough effect; inconclusive = small, poorly fitted or top-dose-only effect, or another doubt; inactive = no such curve, though single readings can be large; an effect the other way counts as inactive or inconclusive.

Legend:
MCC-13 = test: qHTS assay to identify novel small-molecules to repurpose for Merkel cell carcinoma treatment (AID 1296009); settings: MCC and control cell lines, CellTiter-Glo viability, 72 h; series mostly up to 46 µM; also: nearly all actives have a fitted effect of over 60% in size
Summary of the method: (§1)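 72 hr, 37 degree celsius; NPC 8-pt / MIPE 11-pt dose response; compound pinned in DMSO; CellTiter-Glo, 10 min RT, luminescence; normalized to no-cell and DMSO controls.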

MCC-26 = test: as above; settings: MCC and control cell lines, CellTiter-Glo viability, 72 h; series mostly up to 46 µM
Summary of the method: as §1

MKL-1 = test: as above; settings: MCC and control cell lines, CellTiter-Glo viability, 72 h; series mostly up to 46 µM
Summary of the method: as §1

MKL-2 = test: as above; settings: MCC and control cell lines, CellTiter-Glo viability, 72 h; series mostly up to 46 µM
Summary of the method: as §1

UISO = test: as above; settings: MCC and control cell lines, CellTiter-Glo viability, 72 h; series mostly up to 46 µM
Summary of the method: as §1

WaGa = test: as above; settings: MCC and control cell lines, CellTiter-Glo viability, 72 h; series mostly up to 46 µM
Summary of the method: as §1

C33A = test: Primary qHTS to identify gynecologic anti-cancer compounds using libraries of approved drugs and bioactive compounds (AID 1345084); settings: Gynecologic cancer cell panel viability, ATPlite luminescence, 48 h; series mostly up to 57.5 µM; also: nearly all actives have a fitted effect of over 55% in size
Summary of the method: (§2)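 ATP-based viability (ATPlite), 1,000 cells/well, 16 h pre-incubation, 48 h compound at 37 C, 5% CO2, 15 min RT before read.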

CAOV3 = test: as above; settings: Gynecologic cancer cell panel viability, ATPlite luminescence, 48 h; series mostly up to 57.5 µM
Summary of the method: as §2

CASKI = test: as above; settings: Gynecologic cancer cell panel viability, ATPlite luminescence, 48 h; series mostly up to 57.5 µM
Summary of the method: as §2

Measured: Potency
Potency is read from the fitted curve at half-maximal effect.

CCNC(=O)NCc1cccc(Cl)c1
inactive: all assays above

O=C(Nc1cccc(C2=NCCN2)c1)Nc1cccc(C2=NCCN2)c1
inactive: all assays above

COc1ccc(S(=O)(=O)N2c3ccc(Cl)cc3[C@@](O)(c3ccccc3Cl)[C@H]2C(=O)N2CCC[C@@H]2C(N)=O)cc1OC
inactive: all assays above

O=C(NCCc1c[nH]c2ccccc12)c1cccnc1
inactive: all assays above

NS(=O)(=O)Cc1noc2ccccc12
inactive: all assays above

NC(=O)C1(N2CCCCC2)CCN(CCCC(=O)c2ccc(F)cc2)CC1
not listed: CAOV3
inactive: all other assays above

CCc1cc(Cl)c(OC)c(C(=O)NC[C@@H]2CCCN2CC)c1O
inactive: all assays above

CC(C)(C)NC[C@H](O)COc1cccc2c1CCCC2=O
inactive: all assays above

CCCCCCCCCCCCCC(=O)OC(C)C
inactive: all assays above

CC(C)[N+](C)(C)CC(O)COc1cccc2ccccc12 (centres undefined)
not listed: WaGa
inactive: all other assays above

OC(C#CCN1CCCC1)(c1ccccc1)c1ccccc1
not listed: CAOV3
inactive: all other assays above

C[C@@H](O)[C@H]1C(=O)N2C(C(=O)O)=C(S[C@@H]3CN[C@H](CNS(N)(=O)=O)C3)[C@H](C)[C@H]12
not listed: CAOV3
inactive: all other assays above

CC(=O)Nc1ncc([N+](=O)[O-])s1
not listed: CAOV3
inactive: all other assays above

COc1cc(N)c(Cl)cc1C(=O)NC1CCN(Cc2ccccc2)CC1
not listed: CAOV3
inactive: all other assays above

C[C@H]1O[C@@H](O[C@H]2CC[C@@]3(C)[C@H](CC[C@@H]4[C@@H]3C[C@@H](O)[C@]3(C)[C@@H](C5=CC(=O)OC5)CC[C@]43O)C2)C[C@H](O)[C@@H]1O[C@H]1C[C@H](O)[C@H](O[C@H]2C[C@H](O)[C@H](O[C@@H]3O[C@H](CO)[C@@H](O)[C@H](O)[C@H]3O)[C@@H](C)O2)[C@@H](C)O1
active: MCC-13 0.335 µM | MCC-26 0.668 µM | MKL-1 0.531 µM | MKL-2 0.299 µM | UISO 0.299 µM | C33A 0.282 µM | CAOV3 0.501 µM | CASKI 1.58 µM

CC(=O)NO
not listed: CAOV3
inactive: all other assays above

C#C[C@]1(O)CC[C@H]2[C@@H]3CCC4=CC(=O)CC[C@@H]4[C@H]3CC[C@@]21CC
not listed: CAOV3
inactive: all other assays above

CN1CCN(c2cc3c(cc2F)c(=O)c(C(=O)O)cn3-c2ccc(F)cc2)CC1
not listed: CAOV3
inactive: all other assays above

O=C(NC1CCN(CCc2c[nH]c3ccccc23)CC1)c1ccccc1
not listed: CAOV3
inactive: all other assays above

CCC1Nc2cc(Cl)c(S(N)(=O)=O)cc2S(=O)(=O)N1 (centres undefined)
not listed: CAOV3
inactive: all other assays above

OC[C@H]1O[C@@H](Oc2ccc(O)cc2)[C@H](O)[C@@H](O)[C@@H]1O
not listed: WaGa
inactive: all other assays above

CN(C)CCC[C@@]1(c2ccc(F)cc2)OCc2cc(C#N)ccc21
not listed: CAOV3
inactive: all other assays above
